Measurements reported in paper PMC12820563, “FoxP3 forms a head-to-head dimer in vivo and stabilizes its multimerization on adjacent microsatellites”.
Over roughly 16,000 sequences, “rpm ratio (pull-down/input)” has its median near 0.5; the highest 2% begin near 5.5. What follows is part of a selection rich in the highest values, with near analogues and random picks from the rest.

Target: T1, MBP-FoxP3dN (Mus musculus, UniProt Q99JB6 188-423)
T1 sequence: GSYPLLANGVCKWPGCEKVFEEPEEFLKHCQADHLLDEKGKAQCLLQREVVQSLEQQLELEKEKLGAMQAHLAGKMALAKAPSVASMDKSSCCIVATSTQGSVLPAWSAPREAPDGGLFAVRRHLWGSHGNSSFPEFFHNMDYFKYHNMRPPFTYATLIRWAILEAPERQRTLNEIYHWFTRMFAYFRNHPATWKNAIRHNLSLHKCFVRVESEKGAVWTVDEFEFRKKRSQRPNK
Assay: PD-seq (MBP pull-down with sequencing); 20 mM Tris-HCl pH 7.5, 100 mM NaCl, 1.5 mM MgCl2, 0.4 uM protein, 0.1 uM dsDNA library, 30 min, room temperature, amylose pull-down; high values mean tight binding
Conditions: protein: recombinant; tags: His6-MBP; chain copies: 2; dsDNA, one strand shown
How it was run: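 Protein and DNA were mixed at 0.4 µM and 0.1 µM and held for 30 min at room temperature in Tris pH 7.5 buffer with NaCl and MgCl2; the protein was a His6-MBP-tagged, N-terminally truncated mouse FoxP3 or FoxP1 fragment from E. coli, and the DNA a Klenow-filled double-stranded degenerate library. Amylose resin captured the complexes, which were washed three times. Binding is read as reads-per-million enrichment of pull-down versus input after Illumina sequencing, with replicates pooled.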

Question: For “GATGATTGTTCTCCCAGCTGATGAATTGGTTGGTTCGAGTAAACAAATTTTCCTAATCTTTCTGTTCAAGCGCCATCTAC”, which binding signal is on record?
Answer: 3.77 RPM ratio (pull-down/input)

Question: How did the binding signal turn out when “GATGATTGTTCTCCCAGCTGATGAATTTCAGCAATCGAGTAAACAAATTTTCCTAATCTTTCTGTTCAAGCGCCATCTAC” was run?
Answer: 1.94 RPM ratio (pull-down/input)

Question: “GATGATTGTTCTCCCAGCTGATGAATTTCATAGGTCGAGTAAACAAATTTTCCTAATCTTTCTGTTCAAGCGCCATCTAC” was tested. Which binding signal did it give?
Answer: 0.343 RPM ratio (pull-down/input)

Question: With “GATGATTGTTCTCCCAGCTGATGAATTTATTTTCTCGAGTAAACAAATTTTCCTAATCTTTCTGTTCAAGCGCCATCTAC” as the sequence, how does the binding signal read?
Answer: 5.54 RPM ratio (pull-down/input)

Question: For “GATGATTGTTCTCCCAGCTGATGAATTGGTTAACTCGAGTAAACAAATTTTCCTAATCTTTCTGTTCAAGCGCCATCTAC”, which binding signal is on record?
Answer: 0.469 RPM ratio (pull-down/input)

Question: For “GATGATTGTTCTCCCAGCTGATGAATTGCTACCATCGAGTAAACAAATTTTCCTAATCTTTCTGTTCAAGCGCCATCTAC”, which binding signal is on record?
Answer: 0.894 RPM ratio (pull-down/input)

Question: For “GATGATTGTTCTCCCAGCTGATGAATTCGCTGCATCGAGTAAACAAATTTTCCTAATCTTTCTGTTCAAGCGCCATCTAC”, which binding signal is on record?
Answer: 1.02 RPM ratio (pull-down/input)

Question: With “GATGATTGTTCTCCCAGCTGATGAATTAGTACAGTCGAGTAAACAAATTTTCCTAATCTTTCTGTTCAAGCGCCATCTAC” as the sequence, how does the binding signal read?
Answer: 0.484 RPM ratio (pull-down/input)

Question: With “GATGATTGTTCTCCCAGCTGATGAATTTGCATTCTCGAGTAAACAAATTTTCCTAATCTTTCTGTTCAAGCGCCATCTAC” as the sequence, how does the binding signal read?
Answer: 6.29 RPM ratio (pull-down/input)

Question: With “GATGATTGTTCTCCCAGCTGATGAATTAGACAAATCGAGTAAACAAATTTTCCTAATCTTTCTGTTCAAGCGCCATCTAC” as the sequence, how does the binding signal read?
Answer: 0.417 RPM ratio (pull-down/input)

Question: With “GATGATTGTTCTCCCAGCTGATGAATTGGCGGTATCGAGTAAACAAATTTTCCTAATCTTTCTGTTCAAGCGCCATCTAC” as the sequence, how does the binding signal read?
Answer: 0.566 RPM ratio (pull-down/input)

Question: “GATGATTGTTCTCCCAGCTGATGAATTTGTGGTGTCGAGTAAACAAATTTTCCTAATCTTTCTGTTCAAGCGCCATCTAC” was tested. Which binding signal did it give?
Answer: 6.2 RPM ratio (pull-down/input)

Question: “GATGATTGTTCTCCCAGCTGATGAATTGGCGAATTCGAGTAAACAAATTTTCCTAATCTTTCTGTTCAAGCGCCATCTAC” was tested. Which binding signal did it give?
Answer: 0.898 RPM ratio (pull-down/input)

Question: With “GATGATTGTTCTCCCAGCTGATGAATTATGATTATCGAGTAAACAAATTTTCCTAATCTTTCTGTTCAAGCGCCATCTAC” as the sequence, how does the binding signal read?
Answer: 3.53 RPM ratio (pull-down/input)

Question: Which binding signal does the source give for “GATGATTGTTCTCCCAGCTGATGAATTCTGCTGTTCGAGTAAACAAATTTTCCTAATCTTTCTGTTCAAGCGCCATCTAC” here?
Answer: 3.41 RPM ratio (pull-down/input)

Question: For “GATGATTGTTCTCCCAGCTGATGAATTTTTCAGTTCGAGTAAACAAATTTTCCTAATCTTTCTGTTCAAGCGCCATCTAC”, which binding signal is on record?
Answer: 0.248 RPM ratio (pull-down/input)

Question: With “GATGATTGTTCTCCCAGCTGATGAATTGCCTCTCTCGAGTAAACAAATTTTCCTAATCTTTCTGTTCAAGCGCCATCTAC” as the sequence, how does the binding signal read?
Answer: 1.04 RPM ratio (pull-down/input)

Question: For “GATGATTGTTCTCCCAGCTGATGAATTGATTGTGTCGAGTAAACAAATTTTCCTAATCTTTCTGTTCAAGCGCCATCTAC”, which binding signal is on record?
Answer: 3.72 RPM ratio (pull-down/input)

Question: With “GATGATTGTTCTCCCAGCTGATGAATTGTAGTAATCGAGTAAACAAATTTTCCTAATCTTTCTGTTCAAGCGCCATCTAC” as the sequence, how does the binding signal read?
Answer: 1.03 RPM ratio (pull-down/input)

Question: Which binding signal does the source give for “GATGATTGTTCTCCCAGCTGATGAATTCGCATCCTCGAGTAAACAAATTTTCCTAATCTTTCTGTTCAAGCGCCATCTAC” here?
Answer: 5.74 RPM ratio (pull-down/input)

Question: How did the binding signal turn out when “GATGATTGTTCTCCCAGCTGATGAATTATGTTTATCGAGTAAACAAATTTTCCTAATCTTTCTGTTCAAGCGCCATCTAC” was run?
Answer: 8.36 RPM ratio (pull-down/input)

Question: “GATGATTGTTCTCCCAGCTGATGAATTTTGTTATTCGAGTAAACAAATTTTCCTAATCTTTCTGTTCAAGCGCCATCTAC” was tested. Which binding signal did it give?
Answer: 7.33 RPM ratio (pull-down/input)

Question: “GATGATTGTTCTCCCAGCTGATGAATTTTGCGTATCGAGTAAACAAATTTTCCTAATCTTTCTGTTCAAGCGCCATCTAC” was tested. Which binding signal did it give?
Answer: 3.74 RPM ratio (pull-down/input)

Question: Which binding signal does the source give for “GATGATTGTTCTCCCAGCTGATGAATTTGCCCACTCGAGTAAACAAATTTTCCTAATCTTTCTGTTCAAGCGCCATCTAC” here?
Answer: 0.555 RPM ratio (pull-down/input)

Question: How did the binding signal turn out when “GATGATTGTTCTCCCAGCTGATGAATTCACGCATTCGAGTAAACAAATTTTCCTAATCTTTCTGTTCAAGCGCCATCTAC” was run?
Answer: 5.67 RPM ratio (pull-down/input)

Question: “GATGATTGTTCTCCCAGCTGATGAATTTTTTGATTCGAGTAAACAAATTTTCCTAATCTTTCTGTTCAAGCGCCATCTAC” was tested. Which binding signal did it give?
Answer: 0.323 RPM ratio (pull-down/input)

Question: How did the binding signal turn out when “GATGATTGTTCTCCCAGCTGATGAATTTTACGCGTCGAGTAAACAAATTTTCCTAATCTTTCTGTTCAAGCGCCATCTAC” was run?
Answer: 0.624 RPM ratio (pull-down/input)

Question: With “GATGATTGTTCTCCCAGCTGATGAATTGAATGACTCGAGTAAACAAATTTTCCTAATCTTTCTGTTCAAGCGCCATCTAC” as the sequence, how does the binding signal read?
Answer: 0.545 RPM ratio (pull-down/input)

Question: With “GATGATTGTTCTCCCAGCTGATGAATTTTTGTCATCGAGTAAACAAATTTTCCTAATCTTTCTGTTCAAGCGCCATCTAC” as the sequence, how does the binding signal read?
Answer: 0.666 RPM ratio (pull-down/input)

Question: “GATGATTGTTCTCCCAGCTGATGAATTGGAGCTGTCGAGTAAACAAATTTTCCTAATCTTTCTGTTCAAGCGCCATCTAC” was tested. Which binding signal did it give?
Answer: 0.312 RPM ratio (pull-down/input)

Question: How did the binding signal turn out when “GATGATTGTTCTCCCAGCTGATGAATTTTAGGCCTCGAGTAAACAAATTTTCCTAATCTTTCTGTTCAAGCGCCATCTAC” was run?
Answer: 0.444 RPM ratio (pull-down/input)

Question: With “GATGATTGTTCTCCCAGCTGATGAATTGGGGACGTCGAGTAAACAAATTTTCCTAATCTTTCTGTTCAAGCGCCATCTAC” as the sequence, how does the binding signal read?
Answer: 0.307 RPM ratio (pull-down/input)

Question: With “GATGATTGTTCTCCCAGCTGATGAATTTTTTGAATCGAGTAAACAAATTTTCCTAATCTTTCTGTTCAAGCGCCATCTAC” as the sequence, how does the binding signal read?
Answer: 0.229 RPM ratio (pull-down/input)

Question: For “GATGATTGTTCTCCCAGCTGATGAATTGAATATGTCGAGTAAACAAATTTTCCTAATCTTTCTGTTCAAGCGCCATCTAC”, which binding signal is on record?
Answer: 0.689 RPM ratio (pull-down/input)
